Our source for the binding signal values is paper PMC7862700, “An all-to-all approach to the identification of sequence-specific readers for epigenetic DNA modifications on cytosine”.

Holding throughout (assay): DAPPL (digital affinity profiling via proximity ligation, sequencing); 10 mM Tris-HCl pH 7.5, 50 mM NaCl, 1 mM DTT, 4% glycerol, room temperature, 30 min; GST-TFs on glutathione beads, 16-mer random dsDNA library, 0.1% formaldehyde crosslink after washing; high values mean tight binding
One test has as its target T1, FEV (Homo sapiens, UniProt Q99581 1-238).
T1 sequence: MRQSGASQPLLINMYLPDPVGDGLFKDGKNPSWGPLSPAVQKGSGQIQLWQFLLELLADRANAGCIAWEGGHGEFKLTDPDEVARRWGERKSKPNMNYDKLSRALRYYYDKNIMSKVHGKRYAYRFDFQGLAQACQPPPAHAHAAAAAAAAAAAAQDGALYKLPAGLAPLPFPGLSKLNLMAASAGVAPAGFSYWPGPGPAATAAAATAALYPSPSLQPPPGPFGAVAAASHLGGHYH
Conditions: protein: recombinant; tags: N-terminal GST; dsDNA, one strand shown. The method in brief: (§1)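 A tag-only sample was pooled with DNA-barcoded human transcription factors that had been expressed in yeast as GST fusions and captured on glutathione beads. The pools were incubated for 30 min at room temperature with 200 nmole of a random double-stranded 16-mer DNA library in Tris/NaCl/DTT/glycerol buffer, then washed, crosslinked with 0.1% formaldehyde, proximity-ligated (BsaI/T4 ligase, 1 h, 37 °C), PCR-amplified and sequenced on an Illumina NextSeq500. Binding signal is each hexamer's read frequency for a factor divided by its frequency for the tag-only sample.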

The next test has as its target ETV5 (Homo sapiens, UniProt P41161 1-510). Conditions: protein: recombinant; tags: N-terminal GST; dsDNA, one strand shown. In short, it runs like this:
as §1

In a further test the target is HSF1 (Homo sapiens, UniProt Q00613 1-529). The settings on record: protein: recombinant; tags: N-terminal GST; chain copies: 3; dsDNA, one strand shown. The method in brief:
as §1

The target of the next test is T2, SPIC (Homo sapiens, UniProt Q8N5J4 1-248).
T2 sequence: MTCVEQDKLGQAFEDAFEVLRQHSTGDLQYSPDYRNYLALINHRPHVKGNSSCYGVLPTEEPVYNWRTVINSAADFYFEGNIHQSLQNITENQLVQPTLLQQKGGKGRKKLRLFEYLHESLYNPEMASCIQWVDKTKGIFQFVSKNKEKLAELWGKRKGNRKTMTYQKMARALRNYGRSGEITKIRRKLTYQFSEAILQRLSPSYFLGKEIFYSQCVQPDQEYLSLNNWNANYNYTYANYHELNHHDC
The settings on record: protein: recombinant; tags: N-terminal GST; dsDNA, one strand shown. In short, it runs like this: as §1

Another test has as its target ELF4 (Homo sapiens, UniProt Q99607 1-663). The settings on record: protein: recombinant; tags: N-terminal GST; dsDNA, one strand shown. The method in brief: as §1
A further test concerns the target T3, ELK4 (Homo sapiens, UniProt P28324-2 1-405).
T3 sequence: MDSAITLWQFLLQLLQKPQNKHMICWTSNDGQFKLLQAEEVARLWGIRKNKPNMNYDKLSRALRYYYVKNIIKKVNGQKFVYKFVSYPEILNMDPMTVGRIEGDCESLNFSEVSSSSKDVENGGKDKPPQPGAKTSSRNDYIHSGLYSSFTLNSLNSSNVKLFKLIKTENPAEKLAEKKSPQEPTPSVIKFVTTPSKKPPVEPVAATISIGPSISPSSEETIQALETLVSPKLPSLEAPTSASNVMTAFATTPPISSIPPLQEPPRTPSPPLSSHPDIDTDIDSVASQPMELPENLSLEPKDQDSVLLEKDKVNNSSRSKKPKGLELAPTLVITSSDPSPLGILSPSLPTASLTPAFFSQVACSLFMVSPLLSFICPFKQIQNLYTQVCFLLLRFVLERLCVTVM
Conditions: protein: recombinant; tags: N-terminal GST; dsDNA, one strand shown. The method in brief: as §1

The next test has as its target T4, ETV2 (Homo sapiens, UniProt O00321 1-342).
T4 sequence: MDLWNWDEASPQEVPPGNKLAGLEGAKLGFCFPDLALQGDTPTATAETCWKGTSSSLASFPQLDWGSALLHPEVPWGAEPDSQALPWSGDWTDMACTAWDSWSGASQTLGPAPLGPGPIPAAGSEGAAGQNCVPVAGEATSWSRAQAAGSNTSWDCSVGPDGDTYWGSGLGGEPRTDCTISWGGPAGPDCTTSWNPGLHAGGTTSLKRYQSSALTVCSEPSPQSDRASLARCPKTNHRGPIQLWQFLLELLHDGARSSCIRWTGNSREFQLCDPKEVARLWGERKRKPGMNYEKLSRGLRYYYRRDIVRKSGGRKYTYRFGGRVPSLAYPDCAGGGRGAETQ
The settings on record: protein: recombinant; tags: N-terminal GST; dsDNA, one strand shown. The method in brief:
as §1

The next test deals with T5, ELF3 (Homo sapiens, UniProt P78545 1-371).
T5 sequence: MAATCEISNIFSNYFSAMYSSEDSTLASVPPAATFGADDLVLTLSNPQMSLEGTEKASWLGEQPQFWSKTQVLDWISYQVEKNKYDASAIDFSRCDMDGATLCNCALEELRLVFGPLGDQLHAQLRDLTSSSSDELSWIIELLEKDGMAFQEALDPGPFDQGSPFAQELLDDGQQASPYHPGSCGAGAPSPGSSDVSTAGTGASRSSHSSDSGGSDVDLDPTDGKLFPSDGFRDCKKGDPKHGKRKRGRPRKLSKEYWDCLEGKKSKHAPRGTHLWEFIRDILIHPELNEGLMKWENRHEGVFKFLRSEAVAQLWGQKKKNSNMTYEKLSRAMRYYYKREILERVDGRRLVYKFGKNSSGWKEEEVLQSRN
The settings on record: protein: recombinant; tags: N-terminal GST; dsDNA, one strand shown. The method in brief:
as §1

The target in another test is CRX (Homo sapiens, UniProt O43186 1-299). Conditions: protein: recombinant; tags: N-terminal GST; dsDNA, one strand shown. In short, it runs like this:
as §1

Another test concerns the target ETV1 (Homo sapiens, UniProt P50549 1-477). Conditions: protein: recombinant; tags: N-terminal GST; dsDNA, one strand shown. The method in brief: as §1

Sequence of HSF1 (Q00613 whole entry): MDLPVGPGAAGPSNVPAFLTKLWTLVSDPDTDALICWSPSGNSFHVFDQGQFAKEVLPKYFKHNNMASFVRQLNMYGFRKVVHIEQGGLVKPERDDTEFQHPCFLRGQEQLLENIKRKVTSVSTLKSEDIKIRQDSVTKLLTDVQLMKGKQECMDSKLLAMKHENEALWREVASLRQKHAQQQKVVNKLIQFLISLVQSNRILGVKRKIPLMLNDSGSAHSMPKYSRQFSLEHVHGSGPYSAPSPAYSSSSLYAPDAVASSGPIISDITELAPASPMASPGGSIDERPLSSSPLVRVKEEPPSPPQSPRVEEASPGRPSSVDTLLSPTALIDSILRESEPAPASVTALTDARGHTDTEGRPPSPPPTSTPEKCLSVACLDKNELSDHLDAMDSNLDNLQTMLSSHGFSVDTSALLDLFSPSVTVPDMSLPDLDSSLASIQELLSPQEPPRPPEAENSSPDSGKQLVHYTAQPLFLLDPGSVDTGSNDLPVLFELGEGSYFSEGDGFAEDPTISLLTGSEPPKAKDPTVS
Sequence of ETV1 (P50549 whole entry): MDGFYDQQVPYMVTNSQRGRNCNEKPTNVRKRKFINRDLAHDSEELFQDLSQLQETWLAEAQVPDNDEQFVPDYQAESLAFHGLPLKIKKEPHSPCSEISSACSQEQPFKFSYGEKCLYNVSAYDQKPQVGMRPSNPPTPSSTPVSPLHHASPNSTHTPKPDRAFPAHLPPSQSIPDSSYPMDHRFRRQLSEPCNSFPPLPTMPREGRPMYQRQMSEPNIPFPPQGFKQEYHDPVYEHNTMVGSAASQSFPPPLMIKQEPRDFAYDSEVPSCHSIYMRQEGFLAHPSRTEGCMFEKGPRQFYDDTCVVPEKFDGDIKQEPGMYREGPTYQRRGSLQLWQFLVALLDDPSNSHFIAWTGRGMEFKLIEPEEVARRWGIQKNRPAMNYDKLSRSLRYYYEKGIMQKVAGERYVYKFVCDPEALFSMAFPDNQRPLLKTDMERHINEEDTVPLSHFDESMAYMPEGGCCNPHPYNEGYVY
Sequence of ELF4 (Q99607 whole entry): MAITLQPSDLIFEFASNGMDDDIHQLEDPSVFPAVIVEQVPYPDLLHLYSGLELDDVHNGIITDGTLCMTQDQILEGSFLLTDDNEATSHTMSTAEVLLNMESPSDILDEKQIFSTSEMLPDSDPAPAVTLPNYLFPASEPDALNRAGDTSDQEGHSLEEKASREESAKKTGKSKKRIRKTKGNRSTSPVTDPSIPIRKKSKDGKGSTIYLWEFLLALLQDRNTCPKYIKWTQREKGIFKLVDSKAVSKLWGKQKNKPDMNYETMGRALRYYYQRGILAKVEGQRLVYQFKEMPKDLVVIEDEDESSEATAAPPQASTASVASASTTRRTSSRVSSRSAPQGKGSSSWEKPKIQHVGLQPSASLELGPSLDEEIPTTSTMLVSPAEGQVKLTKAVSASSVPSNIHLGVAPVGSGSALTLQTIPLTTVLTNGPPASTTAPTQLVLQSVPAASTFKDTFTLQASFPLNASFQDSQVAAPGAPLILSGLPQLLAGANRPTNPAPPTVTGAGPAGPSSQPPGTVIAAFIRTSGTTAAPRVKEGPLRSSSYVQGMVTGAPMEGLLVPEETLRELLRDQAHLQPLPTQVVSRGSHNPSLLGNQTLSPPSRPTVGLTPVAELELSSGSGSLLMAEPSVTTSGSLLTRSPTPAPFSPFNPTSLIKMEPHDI
Sequence of ETV5 (P41161 whole entry): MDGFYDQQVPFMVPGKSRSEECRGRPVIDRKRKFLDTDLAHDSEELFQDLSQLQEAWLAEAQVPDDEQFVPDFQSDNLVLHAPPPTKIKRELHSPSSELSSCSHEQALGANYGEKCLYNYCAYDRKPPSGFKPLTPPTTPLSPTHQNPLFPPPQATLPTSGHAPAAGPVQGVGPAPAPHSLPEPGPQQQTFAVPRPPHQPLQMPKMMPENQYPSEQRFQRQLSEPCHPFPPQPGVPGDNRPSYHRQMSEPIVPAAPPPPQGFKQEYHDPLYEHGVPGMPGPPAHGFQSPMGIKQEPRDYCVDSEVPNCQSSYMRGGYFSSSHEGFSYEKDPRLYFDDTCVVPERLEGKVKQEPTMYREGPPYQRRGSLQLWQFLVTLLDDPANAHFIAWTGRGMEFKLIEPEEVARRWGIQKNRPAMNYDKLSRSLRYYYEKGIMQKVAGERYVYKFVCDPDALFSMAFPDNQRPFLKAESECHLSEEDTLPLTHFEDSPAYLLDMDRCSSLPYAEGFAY
Sequence of CRX (O43186 whole entry): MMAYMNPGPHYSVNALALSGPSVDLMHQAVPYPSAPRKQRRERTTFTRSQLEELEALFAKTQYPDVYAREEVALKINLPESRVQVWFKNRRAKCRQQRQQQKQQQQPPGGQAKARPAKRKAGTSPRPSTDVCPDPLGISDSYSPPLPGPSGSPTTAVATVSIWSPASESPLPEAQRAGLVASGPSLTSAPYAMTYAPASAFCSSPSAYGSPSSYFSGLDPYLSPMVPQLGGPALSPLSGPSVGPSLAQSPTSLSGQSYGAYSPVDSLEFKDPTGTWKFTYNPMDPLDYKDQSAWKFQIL

TTCCAT: the binding signal was 1.18 fold enrichment (6-mer frequency, TF over GST control) with FEV; 1.36 fold enrichment (6-mer frequency, TF over GST control) in the test with ETV5; 1.74 fold enrichment (6-mer frequency, TF over GST control) with HSF1; 1.19 fold enrichment (6-mer frequency, TF over GST control) with SPIC; 1.27 fold enrichment (6-mer frequency, TF over GST control) with ELF4; 1.42 fold enrichment (6-mer frequency, TF over GST control) with ELK4. In addition, the binding signal was 1.23 fold enrichment (6-mer frequency, TF over GST control) with ETV2; 1.2 fold enrichment (6-mer frequency, TF over GST control) with ELF3; 1.43 fold enrichment (6-mer frequency, TF over GST control) in the test with CRX; 1.25 fold enrichment (6-mer frequency, TF over GST control) with ETV1.

Turning to TTACAT, the binding signal with FEV was 1.3 fold enrichment (6-mer frequency, TF over GST control); with ETV5, 1.31 fold enrichment (6-mer frequency, TF over GST control); with HSF1, 1.45 fold enrichment (6-mer frequency, TF over GST control); with SPIC, 1.34 fold enrichment (6-mer frequency, TF over GST control); with ELF4 it was 1.34 fold enrichment (6-mer frequency, TF over GST control); in the test with ELK4, 1.34 fold enrichment (6-mer frequency, TF over GST control). In addition, the binding signal was 1.43 fold enrichment (6-mer frequency, TF over GST control) with ETV2; 1.4 fold enrichment (6-mer frequency, TF over GST control) in the test with ELF3; 1.81 fold enrichment (6-mer frequency, TF over GST control) with CRX; 1.39 fold enrichment (6-mer frequency, TF over GST control) with ETV1.

Consider CCGCTC, for which the binding signal with FEV was 1.61 fold enrichment (6-mer frequency, TF over GST control); with ETV5, 1.46 fold enrichment (6-mer frequency, TF over GST control); with HSF1 it was 1.24 fold enrichment (6-mer frequency, TF over GST control); with SPIC it was 1.53 fold enrichment (6-mer frequency, TF over GST control); in the test with ELF4, 1.6 fold enrichment (6-mer frequency, TF over GST control); with ELK4, 1.65 fold enrichment (6-mer frequency, TF over GST control). In addition, the binding signal in the test with ETV2 is 1.52 fold enrichment (6-mer frequency, TF over GST control); with ELF3, 1.54 fold enrichment (6-mer frequency, TF over GST control); in the test with CRX it was 1.21 fold enrichment (6-mer frequency, TF over GST control); with ETV1 it was 1.45 fold enrichment (6-mer frequency, TF over GST control).

As for CTCTTG, the binding signal in the test with FEV was 1.34 fold enrichment (6-mer frequency, TF over GST control); with ETV5, 1.41 fold enrichment (6-mer frequency, TF over GST control); in the test with HSF1, 1.24 fold enrichment (6-mer frequency, TF over GST control); with SPIC, 1.35 fold enrichment (6-mer frequency, TF over GST control); in the test with ELF4 it was 1.42 fold enrichment (6-mer frequency, TF over GST control); with ELK4, 1.52 fold enrichment (6-mer frequency, TF over GST control). Also, the binding signal with ETV2 is 1.36 fold enrichment (6-mer frequency, TF over GST control); with ELF3 it was 1.22 fold enrichment (6-mer frequency, TF over GST control); in the test with CRX it was 1.21 fold enrichment (6-mer frequency, TF over GST control); with ETV1, 1.41 fold enrichment (6-mer frequency, TF over GST control).

As for TTCGGT, the binding signal was 1.16 fold enrichment (6-mer frequency, TF over GST control) in the test with FEV; 1.23 fold enrichment (6-mer frequency, TF over GST control) with ETV5; 1.22 fold enrichment (6-mer frequency, TF over GST control) in the test with HSF1; 1.34 fold enrichment (6-mer frequency, TF over GST control) with SPIC; 1.17 fold enrichment (6-mer frequency, TF over GST control) in the test with ELF4; 1.21 fold enrichment (6-mer frequency, TF over GST control) with ELK4. The binding signal with ETV2 was 1.13 fold enrichment (6-mer frequency, TF over GST control); in the test with ELF3, 1.04 fold enrichment (6-mer frequency, TF over GST control); with CRX it was 1 fold enrichment (6-mer frequency, TF over GST control); with ETV1 it was 1.23 fold enrichment (6-mer frequency, TF over GST control).

ATGCTT: the binding signal is 1.2 fold enrichment (6-mer frequency, TF over GST control) with FEV; 1.29 fold enrichment (6-mer frequency, TF over GST control) in the test with ETV5; 1.23 fold enrichment (6-mer frequency, TF over GST control) with HSF1; 1.6 fold enrichment (6-mer frequency, TF over GST control) in the test with SPIC; 1.3 fold enrichment (6-mer frequency, TF over GST control) in the test with ELF4; 1.45 fold enrichment (6-mer frequency, TF over GST control) with ELK4. Also, the binding signal with ETV2 was 1.29 fold enrichment (6-mer frequency, TF over GST control); with ELF3, 1.35 fold enrichment (6-mer frequency, TF over GST control); in the test with CRX it was 1.24 fold enrichment (6-mer frequency, TF over GST control); in the test with ETV1, 1.3 fold enrichment (6-mer frequency, TF over GST control).

Consider CACTTA, for which the binding signal was 1.19 fold enrichment (6-mer frequency, TF over GST control) in the test with FEV; 1.2 fold enrichment (6-mer frequency, TF over GST control) with ETV5; 1.26 fold enrichment (6-mer frequency, TF over GST control) with HSF1; 1.08 fold enrichment (6-mer frequency, TF over GST control) in the test with SPIC; 1.19 fold enrichment (6-mer frequency, TF over GST control) with ELF4; 1.13 fold enrichment (6-mer frequency, TF over GST control) with ELK4. The binding signal with ETV2 is 1.21 fold enrichment (6-mer frequency, TF over GST control); with ELF3, 1.24 fold enrichment (6-mer frequency, TF over GST control); with CRX it was 1.62 fold enrichment (6-mer frequency, TF over GST control); in the test with ETV1 it was 1.25 fold enrichment (6-mer frequency, TF over GST control).
